Shown is part of a subset that was picked to be rich in hits.
PRC2 inh – inhibitors of human EZH2/PRC2 methyltransferase. Q15910. PRC2 H3K27 methylation, DELFIA TRF, 1 h. inhibition, % at 12.5 µM. 57,000 tested, 0.35% active. AID 651548;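 active = mean inhibition of replicates at least 50% and every single replicate also reaching 50%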;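 also: dimethyl H3K27 on biotinylated H3 21-44 peptide detected by antibody; plate controls were median neutral control wells for no effect and median positive control wells for full effect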
Target sequence (Q15910 whole entry, looked up): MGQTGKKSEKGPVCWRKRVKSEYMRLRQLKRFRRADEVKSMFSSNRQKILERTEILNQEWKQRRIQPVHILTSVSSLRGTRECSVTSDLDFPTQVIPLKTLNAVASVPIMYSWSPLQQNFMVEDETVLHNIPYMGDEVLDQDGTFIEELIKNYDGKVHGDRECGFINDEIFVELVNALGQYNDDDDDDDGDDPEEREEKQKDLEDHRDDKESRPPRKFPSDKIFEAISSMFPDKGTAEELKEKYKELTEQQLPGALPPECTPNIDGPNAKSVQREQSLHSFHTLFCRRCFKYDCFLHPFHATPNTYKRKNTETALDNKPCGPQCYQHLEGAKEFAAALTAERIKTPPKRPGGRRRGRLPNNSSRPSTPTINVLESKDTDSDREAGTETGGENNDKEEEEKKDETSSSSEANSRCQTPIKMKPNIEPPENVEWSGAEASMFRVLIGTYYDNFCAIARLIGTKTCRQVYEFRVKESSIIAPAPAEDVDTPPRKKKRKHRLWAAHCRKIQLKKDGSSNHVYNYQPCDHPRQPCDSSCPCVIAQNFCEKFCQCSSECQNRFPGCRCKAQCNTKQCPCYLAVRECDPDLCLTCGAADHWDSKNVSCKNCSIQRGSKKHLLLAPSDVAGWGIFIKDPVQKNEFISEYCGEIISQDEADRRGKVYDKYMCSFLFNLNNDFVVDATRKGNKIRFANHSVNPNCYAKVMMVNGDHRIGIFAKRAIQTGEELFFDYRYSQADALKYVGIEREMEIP
An asterisk follows results filed as active.

SMILES	PRC2 inh
CC(C)=CCN(CC#Cc1ccccc1)[C@H](CO)c1ccccc1	66*
COc1cc(CN2CCC(C(=O)NC(C)c3ccc(OC)c(OC)c3)CC2)cc(OC)c1 (configuration not stated)	7
C=Cc1ccc(O[C@@H]2O[C@H](CO[C@@H]3O[C@@H](C)[C@H](O)[C@@H](O)[C@H]3O)[C@@H](O)[C@H](O)[C@H]2O)cc1	87*
CC(C)(C)[S@](=O)N1Cc2cc(C(=O)NCCc3ccncc3)nc(-c3cccc(-c4cccc(C#N)c4)c3)c2[C@@H]1CCO	-7
O=C(O)Cc1cccc(OCCCN(Cc2cccc(C(F)(F)F)c2Cl)CC(c2ccccc2)c2ccccc2)c1	85*
COC(=O)C1=CO[C@@H](OC2OC(O)C(O)C(O)C2CO)[C@H]2[C@@H]1C=CC21C=C([C@H](C)O)C(=O)O1 (some centres not stated)	-3
COc1ccc(NC(=O)CSc2nc3ccccc3c(=O)[nH]2)cc1Cl	-6
COc1ccc(-c2nnc(SCC(=O)Nc3ccc(Br)cc3C(C)C)o2)cc1	14
C[C@@H]1CC[C@]2(C)[C@H](CC[C@@H](O)[C@]2(C)O)[C@@]1(C)CC/C(=C/CO)CO	87*
C[C@@H]1CC[C@]2(C(=O)O)CC[C@]3(C)C(=CCC4[C@@]5(C)CC[C@@H](O)[C@](C)(C(=O)O)C5CC[C@]43C)C2[C@H]1C (some centres not stated)	-13
COC(=O)c1ccccc1NC(=O)c1ccc(NC(=O)COc2ccccc2)cc1	10
O=C(O)CN(c1cc(Cl)cc(Cl)c1)S(=O)(=O)c1ccccc1	19
C=CCOC(=O)C1=C[C@H](c2coc3ccccc3c2=O)C[C@H](OCc2ccc(CO)cc2)O1	0
NC(=O)[C@@H]1[C@H]2C(=O)O[C@H](c3ccccc3)[C@H](c3ccccc3)N2[C@H](c2ccccc2OCCO)[C@@]12C(=O)Nc1ccc(C#CCCO)cc12	-38
COC(=O)c1c(NC(=S)Nc2ccn(C)n2)sc(C(=O)N(C)C)c1C	-4
Clc1ccc(OCCCCSc2ncccn2)cc1	28
Cc1cc(Oc2ccccc2)nc(SCC(=O)Nc2ccc(Cl)cc2Cl)n1	19
Cc1cc(Cl)c(S(=O)(=O)N2CCCCC2)cc1OCC(N)=O	4
COc1ccccc1NC(=O)c1sc2ncn(CC(=O)Nc3ccccc3C)c(=O)c2c1C	-3
C[C@H]1CN([C@@H](C)CO)S(=O)(=O)c2ccc(C3=CCCCC3)cc2O[C@H]1CN(C)Cc1cccc(C(=O)O)c1	17
Cc1ccc(=O)n(-c2ccccc2)c1	-6
COc1ccc2[nH]cc(CCNC(=O)Nc3ccc(Cl)c(Cl)c3)c2c1	12
Cc1ccc(-c2csc3nnc(SCC(=O)c4ccc(Cl)c(Cl)c4)n23)cc1	12
CC(=O)c1ccc(NC(=O)CSc2nc3ccc(NC(=O)c4ccccc4Cl)cc3s2)cc1	5
Cc1ccccc1N(CC(=O)Nc1cccc(Cl)c1Cl)S(C)(=O)=O	18
SMILES	PRC2 inh
C[C@@H]1CC[C@]2(C(=O)OC3OC(CO)C(OC4OC(CO)C(O)C(O)C4O)C(O)C3O)CC[C@]3(C)C(=CCC4[C@@]5(C)CC[C@H](O)[C@](C)(C(=O)O)C5CC[C@]43C)C2[C@]1(C)O (some centres not stated)	60*
Cc1cccc(N(CC(=O)NC(C)(C)C)S(=O)(=O)c2ccc(Cl)cc2)c1	6
CCOc1ccc(-n2c(SCC(=O)OC)nnc2-c2ccccc2)cc1	-4
Oc1ccc(/C=C/c2cc(O)cc(O)c2)cc1	-8
Cc1nn(Cc2ccccc2Cl)c(C)c1NC(=O)C1CC(c2ccc(Cl)cc2)=NO1 (configuration not stated)	1
COc1cc(Br)c(/C=N/NC(=O)c2ccccc2O)cc1OC	67*
C[C@H](CO)N1C[C@H](C)[C@@H](CN(C)Cc2cccc(C(=O)O)c2)Oc2cc(Br)ccc2S1(=O)=O	13
CC1(C)CC(=O)C2=C(C1)NC1=C(C(=O)c3ccccc31)C2c1ccc(OC(=O)CN2C(=O)C3CCCCC3C2=O)cc1 (configuration not stated)	-11
COc1ccc(NC(=O)CN2C(=O)c3cccc4cccc2c34)cc1OC	-19
COc1ccc(-n2c(C)c(C(C)=O)c3cc(OCC(N)=O)ccc32)cc1	24

Compound activity: PubChem, Broad Institute
